About 5,000 (1.2%) of roughly 410,000 compounds were called active. Another 13% or so got no clear call; they are omitted. The sample as a whole holds a higher share of actives than the screen did. A number with no mark means an inactive call. Calls come from the whole dose curve; as a rule, active = well fitted inhibition curve with a large enough effect; inconclusive = small, poorly fitted or top-dose-only effect; inactive = no such curve, though single readings can be large or run the other way.
Assay: qHTS for Inhibitors of TGF-b; note: nearly all actives have a fitted effect of over 65% in size
Settings: HepG2 CAGA-GFP TGF-b/SMAD3 reporter, GFP fluorescence, 18 h, TGF-beta stimulated, 500 pg/mL final; series mostly up to 46.1 µM; activity, negative = inhibition: at the top concentration
Excerpt: TGF-b is a main component in the TGF-b signaling pathway which plays diverse roles in cellular and development pathways. TGF-b is the mediated by the transcription factors Smads. Although the Smad-dependent pathway is the primary canonical TGF-b signaling node, TGF-b1 can also activate alternative signaling pathways, including those involving MAPK (ERK, JNK and p38). This interaction may mediate or enhance Smad-dependent responses, or can exert Smad-independent effects. The complexity of this signaling cascade allows the TGF-b superfamily to perform unique, overlapping or redundant functions. We believe that targeting the TGF-beta pathway at the Smad-transcription factor level may eliminate the consequences of disrupting the entire pathway and offer specificity without affecting other signaling pathways. Smad3 is the primary transducer of TGF-b's signals and Smad3 regulates many functions attributed to TGF-b signaling. We hypothesize that Smad3 inhibitors will selectively eliminate Smad3-specific TGF-beta signals without undesired off-target effects. We aim to identify Smad3-small molecule antagonists using a quantitative high throughput screening (qHTS) approach.
A high-throughput assay was developed to screen the NIH Molecular Libraries Small Molecule Repository (MLSMR). This is a cell based assay, where TGF-b is tagged with GFP. A counterscreen is run that looks at cytotoxicity (please see summary AID).
MH087449NIH Chemical Genomics Center [NCGC]
NIH Molecular Libraries Probe Centers Network [MLPCN]
Assay Submitter (PI): Sushil Rane, National Institute of […]
Suspensions of trypsinized HEPG2 CAGA-GFP cells were dispensed into white, tissue culture-treated, solid 1536-well plates at 5uL/well (1000 cells/well final concentration) in DMEM medium supplemented with 1% FBS. Plates were incubated at 37 degrees C for 2 hours, after which 23 nL of compounds or DMSO were delivered to each well using a pin tool. One uL of recombinant TGF-beta in DMEM (1% FBS) was then dispensed (500 pg/mL final concentration), and plates were incubated at 37 degrees C for 18 hours. The plates were measured on an Acumen eX3 Explorer plate reader for GFP fluorescence (ex488/em500-530). GFP values were calculated by determining the mean GFP fluorescence of individual cells, and compiling these values for each well to determine a total well GFP signal. The %Activity was determined from the corrected fluorescence values. A titration of the known TGF-B inhibitor SB431542 was included to monitor plate performance, while unstimulated HEPG2 (-TGF-B) control wells were used to normalize %Activity of identified inhibitors; unstimulated wells corresponded to 100%Activity (full inhibition), while stimulated cell controls (+DMSO) were used to normalize 0%Activity (no inhibition).
Concentration-response curves were fitted to the signals arising from the resulting fluorescence. The concentration-effect curves were then classified based on curve quality (r2), response magnitude and degree of measured activity, and compounds were subsequently categorized based on their curve class.
Potency is the fitted concentration of half-maximal effect.

| SMILES | activity, negative = inhibition [%] | Potency |
| --- | --- | --- |
| CN(C)P(=S)(Nc1ccccc1)C(Cl)(Cl)Cl (configuration not stated) | -5.56 |  |
| O=c1[nH]c(CN2CC=C(c3ccccc3)CC2)nc2scc(-c3cccs3)c12 | -20.4 |  |
| Cc1cccc(-n2c(O)c(C=NC34CN5CN(CN(C5)C3)C4)c(=O)[nH]c2=O)c1 | 5.66 |  |
| CC(=O)NCC1=C(c2ccc3ccccc3c2)C[C@@H]2CC[C@H]1N2Cc1ccco1 | 15.6 |  |
| Cc1nnc(NC(=O)c2cccn(Cc3cccc(F)c3)c2=O)s1 | -14.8 |  |
| Cc1nc2ccccn2c1P(=S)(N1CCCCC1)N1CCCCC1 | -1.83 |  |
| O=C(Cc1ccccc1)N1CCN(C2CCCCCC2)CC1 | 6.26 |  |
| COc1ccc2c(c1O)-c1cccc3c1[C@@H](C2)N(C)CC3 | 15.1 |  |
| CCC1(CC(C)c2ccccc2)C(=O)NC(=O)NC1=O (configuration not stated) | -0.656 |  |
| CCn1cc(CN2CCCC(C(=O)c3cccc(C(F)(F)F)c3)C2)cn1 (configuration not stated) | 1.53 |  |
| CC(C)CN1Cc2cc(N3CCCCC3)ccc2-n2nncc2C1 | -32 |  |
| O=C1C2CCN(CC2)C1(CO)CO | -1.2 |  |
| Cc1ccc(Oc2cnn(-c3ccccc3)c(=O)c2Br)cc1 | 27 |  |
| CN(C(=O)c1cccc(NC(=O)Cc2cccc([N+](=O)[O-])c2)c1)C1CCCCC1 |  | 20 µM (active) |
| CN(C)/C=C(\C=[N+](C)C)c1[nH]ncc1[N+](=O)[O-] | 23.1 |  |
| C[C@H]1CN([C@@H](C)CO)C(=O)CCCn2nncc2CO[C@H]1CN(C)C(=O)Oc1cccc2ccccc12 | -17.7 |  |
| COc1ccc(C2NCc3ccc4c(c3-n3cccc32)OCO4)cc1OC (configuration not stated) | 17.7 |  |
| CNC(=O)N(C)c1nnc(C(C)(C)C)s1 | -7.7 |  |
| O=C(O)c1cc[c]([Sb](=[O])([OH])[OH])cc1[N+](=O)[O-] | -13.1 |  |
| CCOC(=O)C(O)(c1ccc(N=Cc2ccccc2O)c(C)c1)C(F)(F)F (configuration not stated) | -3.24 |  |
| O=Cc1cn(Cc2ccc(F)cc2Cl)c2ccccc12 |  | 8.91 µM (active) |

| SMILES | activity, negative = inhibition [%] | Potency |
| --- | --- | --- |
| CC12CCC(O)CC1CCC1C2CCC2(C)C(C(=O)CC(O)C(F)(F)F)CCC12 (configuration not stated) | -4.48 |  |
| COc1ccccc1OC(=O)c1ccc(C)c(S(=O)(=O)N2CCOCC2)c1 | -12.5 |  |
| Cc1ccccc1NC(=O)COC(=O)c1cc(C)n(C2CC2)c1C | -18.3 |  |
| c1ccc(N2Cc3ccccc3-n3nncc3C2)nc1 | 18.6 |  |
| O=C(O)/C=C/c1ccc2c(c1)OCO2 | 23.6 |  |
| COc1ccc(C2C=C(C)Oc3c2c(=O)oc2ccccc32)cc1OC (configuration not stated) | -7.94 |  |
| Cc1nc2ccccc2c(=O)n1-c1ccc(Cl)cc1Cl | 2.9 |  |
| COc1cc(C(c2c(O)c3ccccc3oc2=O)c2c(C)n(C)n(-c3ccccc3)c2=O)ccc1O (configuration not stated) |  | inactive |
| O=C(COC(=O)Cc1ccccc1)Nc1ccc(F)cc1 | -9.05 |  |
| CNC(=S)N/N=C1\C2CN3CCN(C2)CC1(c1ccccc1)C3 | 3.41 |  |
| C[C@]12CCC3C(CC[C@H]4C[C@@H](O)CC[C@]34C)C1CC[C@@H]2O (some centres not stated) | 15 |  |
| O=C(Oc1ccc2c(c1)CCC2)N1CCOCC1 | 32.9 |  |
| CCC(C)(O)C(=O)OC1C(=O)OC2CC3C(C)=CC(=O)C(O)C3(C)C3C4(O)OCC23C1C(C)C4O (configuration not stated) |  | 0.355 µM (active) |
| COC(=O)C1=C(c2ccc(OCc3ccccc3)cc2)C[C@@H]2CC[C@H]1N2C(=O)NCc1cccc(F)c1 | -12.6 |  |
| C[C@]12CC[C@H](O)C[C@H]1CC[C@@H]1C2CC[C@]2(C)[C@@H](C3=CC(=O)OC3)[C@@H](O)C[C@]12O (some centres not stated) |  | 11.2 µM (active) |
| COc1ccc(NC(=O)N2Cc3ccccc3-n3nncc3C2)cc1 | 12.2 |  |
| Cc1cccc(Cn2cccc(C(=O)Nc3ccc4c(c3)OCCO4)c2=O)c1 |  | 10 µM (active) |
| CO[C@H]1[C@@H](O)[C@@H](C)O[C@H](O[C@H]2[C@H](Oc3cccc4c(O)c5c(=O)oc6ccc(C)c7c(=O)oc(c34)c5c67)O[C@H](C)[C@H](O)[C@@H]2O)[C@@H]1O | -9.07 |  |
| Cc1ccc(OC(=O)N(C)C[C@@H]2OCc3cnnn3CCCC(=O)N([C@H](C)CO)C[C@@H]2C)cc1 | 9.78 |  |
| COC1C(O)C(C)OC(OC2CCC3(C=O)C(CCC4C3CCC3(C)C(C5=CC(=O)OC5)CCC43O)C2)C1O (configuration not stated) |  | 0.355 µM (active) |
| CCOc1cccc(=NC2CCCCC2)c2c(C)[nH]c(C)c12 |  | 10 µM (active) |

— PubChem BioAssay AID588855 (National Center for Advancing Translational Sciences (NCATS), 2011)
